Assay in all cases: protein-binding microarray (PBM); PBM: ~300 nM protein, 6 mM HEPES pH 7.8, 80 mM KCl, 0.5 mM EDTA, 0.5 mM EGTA, 6% glycerol, 35 ng/ul poly-dIdC, 1% milk, 1 h, room temperature; Ap Aiptasia and Nv Nematostella (sea anemones) / Co Capsaspora / Aq Amphimedon (sponge) / Dm Drosophila / Hu human; RHD is the Rel homology domain; high values mean tight binding
Holding throughout (conditions): dsDNA, one strand shown

One test has as its target T1, GST-Ap-NF-kB RHD (Exaiptasia pallida (Aiptasia), UniProt A0A913YAJ5 2-422).
T1 sequence: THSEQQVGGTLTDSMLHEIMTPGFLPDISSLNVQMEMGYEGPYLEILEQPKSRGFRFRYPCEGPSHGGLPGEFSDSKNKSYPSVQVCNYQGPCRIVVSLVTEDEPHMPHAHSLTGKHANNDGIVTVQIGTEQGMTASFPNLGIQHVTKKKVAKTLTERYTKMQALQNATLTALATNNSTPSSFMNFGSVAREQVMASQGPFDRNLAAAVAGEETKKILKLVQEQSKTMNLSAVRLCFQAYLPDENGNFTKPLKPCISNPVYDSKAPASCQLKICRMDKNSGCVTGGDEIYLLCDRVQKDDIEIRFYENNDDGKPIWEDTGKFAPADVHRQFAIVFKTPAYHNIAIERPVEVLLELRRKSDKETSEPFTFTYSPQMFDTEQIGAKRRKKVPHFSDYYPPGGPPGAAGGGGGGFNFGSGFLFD

For test [1], the target named is T2, GST-Nv-NF-kB (Cys allele) (Nematostella vectensis, UniProt E5G601 2-411).
T2 sequence: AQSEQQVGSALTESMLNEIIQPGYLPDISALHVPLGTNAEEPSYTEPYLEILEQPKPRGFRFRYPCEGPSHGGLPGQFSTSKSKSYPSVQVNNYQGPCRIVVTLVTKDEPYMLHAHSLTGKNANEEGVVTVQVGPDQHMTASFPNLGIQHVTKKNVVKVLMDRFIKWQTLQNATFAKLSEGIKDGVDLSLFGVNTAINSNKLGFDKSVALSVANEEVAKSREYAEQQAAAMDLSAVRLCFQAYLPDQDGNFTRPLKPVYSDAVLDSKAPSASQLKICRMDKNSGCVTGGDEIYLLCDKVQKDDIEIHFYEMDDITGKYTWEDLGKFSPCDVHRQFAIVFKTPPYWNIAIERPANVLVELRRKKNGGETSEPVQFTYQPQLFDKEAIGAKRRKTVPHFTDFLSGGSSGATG

Test [2] concerns the target T3, GST-Nv-NF-kB (Ser allele) (Nematostella vectensis, UniProt A7UNT2 2-411).
T3 sequence: T2 sequence with Q21R, C66S, S207N, E215Q, V217A, E225K, A268E, D399E

For a further test, the target named is T4, GST-Co-NF-kB (Capsaspora owczarzaki, UniProt F1ARL5 200-546).
T4 sequence: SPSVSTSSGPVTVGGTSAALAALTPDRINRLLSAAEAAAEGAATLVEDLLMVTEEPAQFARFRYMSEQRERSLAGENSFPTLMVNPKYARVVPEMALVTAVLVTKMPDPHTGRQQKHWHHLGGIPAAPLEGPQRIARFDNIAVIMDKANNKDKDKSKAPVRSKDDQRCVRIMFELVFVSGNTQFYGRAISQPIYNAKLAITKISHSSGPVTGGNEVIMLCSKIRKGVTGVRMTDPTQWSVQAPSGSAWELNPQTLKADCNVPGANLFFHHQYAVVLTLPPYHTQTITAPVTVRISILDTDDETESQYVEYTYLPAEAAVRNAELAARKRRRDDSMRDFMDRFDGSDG

Another test concerns the target T5, GST-Dm-Relish (Drosophila melanogaster, UniProt Q94527 99-473).
T5 sequence: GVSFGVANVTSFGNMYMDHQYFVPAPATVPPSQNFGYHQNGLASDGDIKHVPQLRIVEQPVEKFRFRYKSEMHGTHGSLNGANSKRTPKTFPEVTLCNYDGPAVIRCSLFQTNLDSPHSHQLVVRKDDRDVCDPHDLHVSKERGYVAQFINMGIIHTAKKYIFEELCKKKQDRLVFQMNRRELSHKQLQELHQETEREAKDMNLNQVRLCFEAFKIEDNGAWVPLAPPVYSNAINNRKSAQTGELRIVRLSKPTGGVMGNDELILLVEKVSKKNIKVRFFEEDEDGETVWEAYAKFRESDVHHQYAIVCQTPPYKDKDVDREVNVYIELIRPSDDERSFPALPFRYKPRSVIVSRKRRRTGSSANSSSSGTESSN

The target of a further test is T6, GST-Aq-NF-kB (Amphimedon queenslandica, UniProt A9Y5G7 2-389).
T6 sequence: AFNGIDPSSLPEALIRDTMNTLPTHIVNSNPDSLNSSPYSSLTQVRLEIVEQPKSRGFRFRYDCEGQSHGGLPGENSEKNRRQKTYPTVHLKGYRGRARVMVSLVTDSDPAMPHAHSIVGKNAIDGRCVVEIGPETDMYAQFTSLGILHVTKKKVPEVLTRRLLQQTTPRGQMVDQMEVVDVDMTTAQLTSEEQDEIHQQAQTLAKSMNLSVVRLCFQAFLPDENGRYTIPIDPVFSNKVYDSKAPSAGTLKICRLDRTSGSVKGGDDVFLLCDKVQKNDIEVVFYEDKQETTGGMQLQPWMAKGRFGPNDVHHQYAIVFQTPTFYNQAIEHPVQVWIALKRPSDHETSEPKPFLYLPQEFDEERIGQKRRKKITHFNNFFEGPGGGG

In the next test the target is GST-Hu-p50 (Homo sapiens, UniProt P19838 7-356).
Chain of GST-Hu-p50 (P19838 7-356): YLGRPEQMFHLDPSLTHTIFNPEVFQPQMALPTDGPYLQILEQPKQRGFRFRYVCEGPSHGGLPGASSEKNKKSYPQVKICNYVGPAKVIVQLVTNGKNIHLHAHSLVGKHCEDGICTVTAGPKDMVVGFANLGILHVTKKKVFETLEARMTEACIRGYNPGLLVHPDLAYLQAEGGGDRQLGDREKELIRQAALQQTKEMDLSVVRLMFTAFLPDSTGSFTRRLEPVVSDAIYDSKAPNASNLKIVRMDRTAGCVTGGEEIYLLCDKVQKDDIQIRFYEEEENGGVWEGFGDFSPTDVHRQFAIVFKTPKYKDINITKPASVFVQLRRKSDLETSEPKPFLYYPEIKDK

Numbering of substitutions follows the chain as printed.

The text below walks through data of publication PMC5700166.

For “CCGATTAACATCAGGGGAAGTAATGATGTTAATCGGGTCTTGATTCGCTTGACGCTGCTG”, the binding signal with GST-Ap-NF-kB RHD stood at 4.58 z-score; in test [1] it was 6.3 z-score; in test [2], 7.78 z-score; with GST-Co-NF-kB, 5.87 z-score; in the test with GST-Dm-Relish, 6.8 z-score; in the test with GST-Aq-NF-kB it was 4.63 z-score. In addition, the binding signal with GST-Hu-p50 turned out to be 5.36 z-score.
Consider “CCGATTAACATCAGGGAAAGCTATGATGTTAATCGGGTCTTGATTCGCTTGACGCTGCTG”, for which the binding signal in the test with GST-Ap-NF-kB RHD came to 2.11 z-score; in test [1], 3.99 z-score; in test [2] it was 3.57 z-score; in the test with GST-Co-NF-kB, 2.65 z-score; with GST-Aq-NF-kB it was 3.54 z-score; with GST-Hu-p50, 2.53 z-score.
In the case of “CCGATTAACATCAGGGAAATGTATGATGTTAATCGGGTCTTGATTCGCTTGACGCTGCTG”, the binding signal with GST-Ap-NF-kB RHD was found to be 3.08 z-score; in test [1], 4.81 z-score; in test [2], 4.88 z-score; in the test with GST-Co-NF-kB it was 3.3 z-score; in the test with GST-Aq-NF-kB it was 4.45 z-score; in the test with GST-Hu-p50, 3.4 z-score.
With “CCGATTAACATCACACATGCCCCTGATGTTAATCGGGTCTTGATTCGCTTGACGCTGCTG”, the binding signal in the test with GST-Ap-NF-kB RHD turned out to be 1.13 z-score; in test [1], 1.37 z-score; in test [2] it was 1.04 z-score; with GST-Co-NF-kB it was 1.12 z-score; with GST-Aq-NF-kB, 1.68 z-score; with GST-Hu-p50, 1.36 z-score.
For the sequence “CCGATTAACATCAAAACATCCCCTGATGTTAATCGGGTCTTGATTCGCTTGACGCTGCTG”, the binding signal is 6.41 z-score in the test with GST-Ap-NF-kB RHD; 8.11 z-score in test [1]; 8.22 z-score in test [2]; 4.63 z-score with GST-Co-NF-kB; 8.65 z-score in the test with GST-Dm-Relish; 7.07 z-score with GST-Aq-NF-kB. This sequence also gave a binding signal with GST-Hu-p50 of 5.91 z-score.
Turning to “CCGATTAACATCAGGGGAAAGTATGATGTTAATCGGGTCTTGATTCGCTTGACGCTGCTG”, the binding signal is 6.56 z-score in the test with GST-Ap-NF-kB RHD; 7.79 z-score in test [1]; 9.37 z-score in test [2]; 7.64 z-score with GST-Co-NF-kB; 2.88 z-score in the test with GST-Dm-Relish; 5.82 z-score with GST-Aq-NF-kB. In addition, the binding signal in the test with GST-Hu-p50 was 5.75 z-score.
For “CCGATTAACATCAATTCCCATCCTGATGTTAATCGGGTCTTGATTCGCTTGACGCTGCTG”, the binding signal in the test with GST-Ap-NF-kB RHD was found to be 1.57 z-score; in test [1] it was 2.99 z-score; in test [2] it was 2.59 z-score; with GST-Co-NF-kB it was 1.43 z-score; in the test with GST-Aq-NF-kB, 1.94 z-score; with GST-Hu-p50, 1.57 z-score.
As to “CCGATTAACATCAAGAGATCCCCTGATGTTAATCGGGTCTTGATTCGCTTGACGCTGCTG”, the binding signal in the test with GST-Ap-NF-kB RHD was 6.49 z-score; in test [1], 5.71 z-score; in test [2], 6.22 z-score; with GST-Co-NF-kB it was 2.3 z-score; with GST-Dm-Relish, 6.47 z-score; with GST-Aq-NF-kB, 4.97 z-score. In the test with GST-Hu-p50, this sequence had a binding signal of 4.57 z-score.
With “CCGATTAACATCAATGTGGGAAATGATGTTAATCGGGTCTTGATTCGCTTGACGCTGCTG”, the binding signal in the test with GST-Ap-NF-kB RHD is 1.32 z-score; in test [1], 2.75 z-score; in test [2], 2.53 z-score; with GST-Co-NF-kB, 2.85 z-score; in the test with GST-Aq-NF-kB, 1.55 z-score; in the test with GST-Hu-p50, 1.92 z-score.
Regarding “CCGATTAACATCAGGGGCAGGGATGATGTTAATCGGGTCTTGATTCGCTTGACGCTGCTG”, the binding signal was found to be 2.32 z-score with GST-Ap-NF-kB RHD; 1.46 z-score in test [1]; 1.47 z-score in test [2]; 1.59 z-score with GST-Co-NF-kB; 2.02 z-score with GST-Aq-NF-kB; 2.01 z-score with GST-Hu-p50.
For “CCGATTAACATCAATCTTTTCCCTGATGTTAATCGGGTCTTGATTCGCTTGACGCTGCTG”, the binding signal in the test with GST-Ap-NF-kB RHD stood at 2.35 z-score; in test [1] it was 4.39 z-score; in test [2], 5.52 z-score; with GST-Co-NF-kB it was 3.98 z-score; in the test with GST-Aq-NF-kB it was 3.34 z-score; with GST-Hu-p50 it was 2.99 z-score.
Consider “CCGATTAACATCAAGGATTCCCCTGATGTTAATCGGGTCTTGATTCGCTTGACGCTGCTG”, for which the binding signal with GST-Ap-NF-kB RHD amounted to 9.7 z-score; in test [1], 10.5 z-score; in test [2], 10 z-score; with GST-Co-NF-kB, 6.56 z-score; with GST-Dm-Relish, 9.55 z-score; with GST-Aq-NF-kB, 7.75 z-score. The sequence also showed a binding signal in the test with GST-Hu-p50 of 6.89 z-score.
As for “CCGATTAACATCAGGGAAGCCCCTGATGTTAATCGGGTCTTGATTCGCTTGACGCTGCTG”, the binding signal in the test with GST-Ap-NF-kB RHD stood at 9.42 z-score; in test [1] it was 10.8 z-score; in test [2], 7.12 z-score; with GST-Co-NF-kB, 1.97 z-score; in the test with GST-Dm-Relish, 10.3 z-score; in the test with GST-Aq-NF-kB, 9.75 z-score. Further, the binding signal with GST-Hu-p50 came out at 6.02 z-score.
